TTR transcr act – TTR transcription activators in neuroblastoma reporter cells, primary screen, cell-based, luminescence, SH-SY5Y, TTR promoter Gaussia luciferase; 100% = recombinant luciferase protein wells; activation, % at 16.7 µM; actives 1.3% (n = 92,000);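 active = activation above the mean of all tested compounds plus 3 SD, cut at about 9.5% in these data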;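 note: cells exposed to compounds for one day before reading; 0% = median of all test compound wells on the plate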
HuH7 TTR inh – TTR promoter reporter inhibitors in hepatoma cells, counter-screen for TTR transcription activator project, cell-based, luminescence, HuH7 hepatoma. shares compounds with TTR transcr act. HuH7 TTR promoter-Gaussia luciferase reporter. inhibition, % at 16.7 µM. actives 4% (n = 1,100). AID 1117279, 2014;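 active = average inhibition above the solvent-only control wells' mean plus 3 SD, cut at about 15% in these data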;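 note: 0% = cells with DMSO only and 100% = cells with inhibitor control FD; inhibitors lower well luminescence so higher value means more inhibition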
TTR act confirm – TTR transcription activators, retest, confirmation, cell-based, luminescence, SH-SY5Y, triplicate. 1,100 tested, under 10 active. SHSY5Y TTR promoter Gaussia luciferase; 100% = purified Lucia enzyme wells, no cells. activation, % at 16.7 µM. AID 1117280, 2014. shares compounds with TTR transcr act;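 active = mean activation above a set limit taken from the earlier primary screen, cut at about 11% in these data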;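 note: 0% = DMSO-treated cells and 100% = recombinant Lucia luciferase without cells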
* hit, by the source's call. The sample as a whole holds a higher share of hits than the screen did.

SMILES	TTR transcr act	others
O=C1OCCN1c1c(-c2ccccc2)c(N2CCOCC2)nc2ccccc12	-4
CCN=C1SC(C(=O)Nc2cccc(C)c2)CC(=O)N1CC (configuration not stated)	3
CCOC(=O)c1ccc(N=CC2=C(O)CC(C)(C)CC2=O)cc1	2
CCCc1nc2c(s1)CCc1onc(-c3ccc(OC)cc3)c1-2	-4
Cc1ccc(C(=O)NC2CCCCN(Cc3ccccc3C)C2=O)cc1 (configuration not stated)	-1
CCCCC(=O)Nc1ccc(Br)cn1	1
COc1ccccc1-c1cccc([C@@H]2C[C@H]3[C@H](CON3C)CN2Cc2ccccc2)c1	4
COc1ccccc1NS(=O)(=O)c1ccc(O)c(C(=O)OCC(=O)N2c3ccccc3CC2C)c1 (configuration not stated)	-1
Cc1ccc(-c2nnc(-c3cccc4ccccc34)o2)cc1	0
CCOC(=O)C1C(=O)CC(C)(O)C(C(=O)OCC)C1c1ccc(OC)cc1 (configuration not stated)	-1
CCOc1ccc(C(=O)N[C@H](C(=O)Nc2ccccc2OC)C(C)C)cc1	2
Cc1ccc2c(n1)sc1c(-c3ccccc3)c(C#N)c(N)nc12	0
S=c1[nH]nc(-c2ccncc2)n1/N=C/C=C/c1ccccc1	5
CCC1CCCCN1CCNC(=O)C1CCN(S(=O)(=O)c2c(C)noc2C)CC1 (configuration not stated)	3
CC1(C)O[C@H]2CC(=O)OC[C@]23[C@H]2CC[C@@]4(C)[C@H](c5ccoc5)OC(=O)[C@H]5O[C@]54[C@]2(C)[C@@H](O)C[C@@H]13	-2
CC(C)(C)OC(=O)NC(Cc1ccccc1)C1CC(C#N)C(=O)O1 (configuration not stated)	1
COC(=O)c1cc(OC)nc(OC)c1	16*	HuH7 TTR inh=-13;TTR act confirm=2
CC(=O)c1ccc(N/C=C/C(=O)c2ccc(Br)cc2)cc1	1
O=C(COC(=O)c1ncc(Cl)c(Cl)c1Cl)NC(=O)NCc1ccccc1	0
O=C1CCCC/C1=C/Nc1cccc(C(F)(F)F)c1	0
Cc1ccc(NC(=O)Cc2ncon2)cc1Cl	-2
COC(=O)CSc1nc2ccccc2n1CC(=O)N(C(C)C)C(C)C	13*	HuH7 TTR inh=-5;TTR act confirm=-1
COc1ccc(C(C(=O)NC2CCCC2)N(CCN(C)C)C(=O)c2snc(C(N)=O)c2N)cc1 (configuration not stated)	1
CCOC(=O)CC1C(=O)NCCN1C(=O)Nc1ccccc1 (configuration not stated)	18*	HuH7 TTR inh=-5;TTR act confirm=-1
CCC1(CC)Cc2ccccc2-c2[nH]c(=S)[nH]c(=O)c21	1
SMILES	TTR transcr act	others
CC12CCC(C(S(=O)(=O)Nc3ccccc3)C1=O)C2(C)C (configuration not stated)	4
COc1ccc(C(c2c(NC(=O)c3ccco3)sc(C)c2C)N2CCOCC2)cc1 (configuration not stated)	14*	HuH7 TTR inh=0;TTR act confirm=0
O=C(c1ccco1)N1CCN(C(=O)C2CC2)CC1	-1
COC(=O)[C@H](CCSC)NC(=O)NCc1ccccn1	19*	HuH7 TTR inh=-17;TTR act confirm=1
CCOC(=O)N1CCC(n2c(=S)[nH]c3ccccc3c2=O)CC1	1
COc1cccc(S(=O)(=O)NCc2ccc(C(=O)NCc3ccco3)cc2)c1	8
Clc1ccccc1OCc1nc(-c2ccncc2)no1	-1
O=C(Nc1ccc(F)cc1)OCc1cn(Cc2ccc(Cl)cc2)nn1	1
Cc1nnc(SCCn2c(N3CCCCC3)nc3c2c(=O)[nH]c(=O)n3C)s1	1
O=C(NCc1ccc(F)cc1)C1CCCN(S(=O)(=O)c2cccc3nonc23)C1 (configuration not stated)	2
C=C(Cl)COc1cc(C)cc2oc(=O)cc(CC)c12	-3
Cc1ccc(S(=O)(=O)N(C)CC(=O)O/N=C(\N)c2cccnc2)cc1	1
CC(C)c1ccccc1NC(=O)CCCC(=O)O	1
COc1ccc([C@H]2C[C@H](O)[C@@H](n3cc(C4CC4)nn3)CN2C(=O)c2cccs2)cc1	1
O=C(CN1C(=O)NC2(CCCCC2)C1=O)Nc1ccc(N2CCCCC2)cc1	10*	HuH7 TTR inh=-4;TTR act confirm=0
Cc1cc(OCc2cc3c(cc2Cl)OCO3)c2c(C)cc(=O)oc2c1	11*	HuH7 TTR inh=-17;TTR act confirm=1
Cc1ccc(-c2n[nH]c(=S)n2/N=C/c2ccncc2)cc1	10.0*	HuH7 TTR inh=6;TTR act confirm=0
C=CCC1c2cccc(C(=O)O)c2C(=O)N1c1ccc(F)cc1 (configuration not stated)	12*	HuH7 TTR inh=8;TTR act confirm=0
Cc1ccc(C(C)C)c(OCC(=O)OCC(=O)c2c(N)n(C)c(=O)n(C)c2=O)c1	-1
COc1cccc(S(=O)(=O)N(C)C[C@@H]2OCc3cn(nn3)CCCC(=O)N([C@@H](C)CO)C[C@H]2C)c1	11*	HuH7 TTR inh=-8;TTR act confirm=1
COc1ccccc1OCCC(=O)OCC(=O)Nc1ncc(Cl)cc1Cl	3
CCOC(=O)c1cnc2cc(-c3ccc(Br)cc3)nn2c1C	2
Nc1ccccc1SCC(=O)Nc1cccc2ccccc12	-1
Cc1cccc(-c2ccc(C=Nc3c(C)n(C)n(-c4ccccc4)c3=O)o2)c1	-4
O=C(c1cnc2c(c1)COc1ccc(Cl)cc1-2)c1ccccc1O	-5
SMILES	TTR transcr act	others
O=C(N/N=C/c1cn(-c2ccccc2)nc1-c1cccs1)c1ccc(Cl)cc1	-3
N#C/C(=C\c1ccncc1)C(=O)Nc1ccc(C(=O)O)cc1	1
Nn1c(Cc2ccccc2F)nnc1SCC(=O)N1CC(=O)Nc2ccccc21	0
COc1ccc(/C=C/C(=O)NC2=NCCS2)c(OC)c1	-1
S=c1[nH]nc(-c2cc(-c3ccccc3)n[nH]2)n1/N=C/c1cccs1	0
[N-]=[N+]=N[C@@H](CCN1CC[C@H](O)CCC1=O)c1ccccc1	4
O=C(COC(=O)/C=C/c1ccc(Cl)cc1)NC1CCCC1	3
CCN=C1SC(C(=O)Nc2cc(Cl)cc(Cl)c2)CC(=O)N1CC (configuration not stated)	0
COc1ccc(C(=O)C2CCN(C(=O)c3ccco3)CC2)cc1	11*	HuH7 TTR inh=11;TTR act confirm=-1
C=CCn1c(SCc2ccc(C(=O)O)cc2)nc2sc(C)c(C)c2c1=O	2
Cc1[nH][nH]c(=O)c1C=Nc1ccc(C(F)(F)F)cc1	-2
COc1ccccc1NC(=O)c1c(O)c2ccccc2[nH]c1=O	0
CCOC(=O)c1c(C)oc2ccc(O)c(CN3CCCCC3)c12	23*	HuH7 TTR inh=-7;TTR act confirm=0
Cc1cccc(OCC(=O)OCC(=O)c2c(N)n(C)c(=O)n(C)c2=O)c1C	0
CC12CN(C(=O)c3ccc([N+](=O)[O-])cc3)CC(C)(CN(C(=O)c3ccc([N+](=O)[O-])cc3)C1)C2=O	-1
CCSc1nc2sc3c(c2c(=O)n1-c1ccccc1C)CCN(C)C3	-1
CC(C)NCCOCCOc1ccccc1F	11*	HuH7 TTR inh=-9;TTR act confirm=1
CC(=O)c1ccc2c(c1)OCCOCCOCCOCCOCCO2	3

Compound activity (PubChem BioAssay)
